The structures appear in SMILES notation. Hit rate of the full screen: of about 4,600 compounds, about 2,900 (63%) were called active. So high a share suggests a set chosen from earlier hits. Not all results are given here. Values without a mark were called inactive.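 How the source made its calls: active means inhibition of yeast growth at or above a set limit in either of two replicates at 10 µM; inactive means the rest.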

The nature of this assay: TIM10 isogenic control strain growth inhibition – single concentration, luminescence, S. cerevisiae, counter-screen for tim10-1 synthetic lethality project, confirmation (AID 463215).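 Further: isogenic wild-type TIM10 control yeast grown in succinate dextrose medium; this counterscreen used the strain with wild-type TIM10; 0% = yeast with DMSO and 100% = medium wells lacking yeast.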 The conditions noted are these: BacTiter-Glo luminescence, 24 h, at 10 µM, hits give high values.
On to `Cc1nn(Cc2ccc(Cl)c(Cl)c2)c(C)c1NC(=O)c1cc(C2CC2)on1`, for which the inhibition was 33.2% (active).
Regarding `O=C1NC(=O)C2C1C(c1ccc([N+](=O)[O-])cc1)=NN2Cc1ccccc1` (configuration not stated), the inhibition is 4.5%.
For the compound `CCc1cccc(CC)c1NC(=S)NCc1ccc2[nH]c(C)cc2c1`, the inhibition is 52.9% (active).
In the case of `CC(C)(C)C(=O)c1cnc(Nc2ccccc2)s1`, the inhibition is 21.1%.
Consider `Nc1cccc(-c2cc(-c3ccccc3)nc(-c3cccc(N)c3)n2)c1`, for which the inhibition was 36.6% (active).
With `COc1ccc(C(=O)Nc2ccccc2C(=O)N/N=C/c2ccc(O)c(OC)c2)cc1`, the inhibition was 93.3% (active).
With `O=C(/C=C/c1ccc(Cl)c([N+](=O)[O-])c1)c1cccnc1`, the inhibition was 81.2% (active).
In the case of `Cc1ccc2nc(-c3ccc(Br)cc3)cn2c1`, the inhibition is 38.8% (active).
On to `CCOC(=O)c1ccc(N2C(=O)CC(N3CCC(C(=O)OCC)CC3)C2=O)cc1` (configuration not stated), for which the inhibition is 21.4%.
For `C/C(=N/NC(=S)Nc1ccccc1)c1ccc2c(c1)OCO2` the value was 38.8% (active); for `O=C(Cc1ccccc1)NC(=S)Nc1ccc(N2CCCCC2)cc1`, 39.8% (active); for `N/C(Cc1ccc([N+](=O)[O-])cc1)=N\OC(=O)COc1ccc2ccccc2c1`, 51% (active).
Take `COc1ccc(Oc2cn[nH]c2-c2ccc(OC)cc2O)cc1`: the inhibition is 31% (active).
As for `COc1ccc2nc(N3CCN(C(=O)c4ccc([N+](=O)[O-])o4)CC3)sc2c1`, the inhibition was 82.2% (active).
Regarding `COc1ccc(C(=O)O/N=C(\N)Cc2ccc(Cl)cc2Cl)cc1OC`, the inhibition is 86.7% (active).
On to `CCN(CC)CCN(C(=O)c1ccc(S(=O)(=O)N2CCOCC2)cc1)c1nc2cc3c(cc2s1)OCCO3`, for which the inhibition is 28.1%.
Turning to `CC(=O)N1C(C)c2ccccc2C(C)(C)CC12CCCCC2` (configuration not stated), the inhibition was -16%.
On to `COc1cccc(OCc2cc(C(=O)N3CCN(C(=O)c4ccco4)CC3)no2)c1`, for which the inhibition is 8.3%.
Consider `C[C@@H]1C(c2ccc(F)cc2)=NN(c2ccc(Br)cc2)[C@H]1C(=O)N1CCOC1=O`, for which the inhibition was 52.1% (active).
Take `c1ccc(-c2cn3c(n2)CCc2ccc4cccnc4c2-3)cc1`: the inhibition is 37% (active).
`COc1nc(NC2CCCCC2)nc(N2CCCCCC2)n1`: the inhibition was -15.7%.
`Cc1cccc(N=Nc2c(O)[nH]c3ccc(F)cc23)c1`: the inhibition is 40.8% (active).
Regarding `CC(NC(=S)Nc1ccccc1)C1COc2ccccc2O1` (configuration not stated), the inhibition was 40.3% (active).
In the case of `C=CCNC(=S)NNC(=O)COc1c(Cl)cc(Cl)cc1Cl`, the inhibition is 2.85%.
Turning to `Cc1ccc(-c2cn3cc(C)ccc3n2)cc1`, the inhibition was 67% (active).
As for `COc1ccc(O)c(C(=O)c2cnc3c(c2)c(-c2ccc(F)cc2)c(C#N)c(=O)n3C)c1`, the inhibition is 3.75%.
On to `CCc1sc(C(=O)N2CCN(CC(=O)Nc3cccc(F)c3)CC2)cc1C`, for which the inhibition is 60.8% (active).
Turning to `COc1ccc(-c2cc(-c3ccc(N)cc3)nc(N)c2C#N)cc1OC`, the inhibition is 33.8% (active).
For `CSC1=N/C(=C\C=C\c2cccs2)C(=O)S1`, the inhibition is 56.8% (active).
For `Cc1ccc2nc(-c3ccc(SCC(=O)Nc4cc(C)on4)nc3)[nH]c2c1` the value was 2.7%; for `COc1ccc2c(c1)cc1n2CCN=C1NN`, 51.4% (active); for `NC(=S)N/N=C/c1coc2cc(Cl)ccc2c1=O`, 50.8% (active).
As for `Cc1ccoc1C(=O)Nc1cccc(Oc2ccccc2)c1`, the inhibition is 61% (active).
Regarding `O=[N+]([O-])c1ccc2c(c1)Nc1nc3ccccc3nc1N2`, the inhibition was 83.8% (active).
Turning to `COC(C/C=C/C(=O)[C@@H](C)OCc1ccccc1)OC`, the inhibition is 39.4% (active).
As for `COc1cc([N+](=O)[O-])ccc1NC(=O)COC(=O)CCOc1ccc(C)cc1`, the inhibition is 43.4% (active).
In the case of `CCSC1=C(C#N)C(=O)n2c1cc1c2CCCC1`, the inhibition was 56.2% (active).
As for `Cc1nn2c(c1-c1ccccc1)N=C(c1ccco1)CC2c1ccccc1` (configuration not stated), the inhibition was -19.4%.
Turning to `CN(C)c1ccnc2sc(C(=O)c3ccccc3)c(N)c12`, the inhibition was 25.4%.
`Fc1ccc(/C=N/n2c(COc3ccccc3)n[nH]c2=S)cc1`: the inhibition is 37% (active).
As for `CCOC(=O)C1=C(C)N=c2s/c(=C\C(=O)OC)c(=O)n2C1c1ccc(OC)cc1` (configuration not stated), the figure is 53.6% (active); as for `S=C(NCc1ccc(Cl)cc1)NC12CC3CC(CC(C3)C1)C2`, 23.8%.
Take `O=C1Oc2ccccc2C(=O)/C1=C/c1ccccc1O`: the inhibition is 57.5% (active).
`CCc1ccc2c(c1)C1(NN=C(c3ccccc3)S1)C(=O)N2` (configuration not stated): the inhibition is 43.3% (active).
As for `Cc1cccc(NC(=O)c2ccc([N+](=O)[O-])o2)c1`, the figure is 81.6% (active).
For the compound `CC(C)CC(=O)NC(=S)Nc1ccc(F)cc1F`, the inhibition was 15.1%.
In the case of `Cc1onc(NC(=O)c2ccc([N+](=O)[O-])o2)c1Br`, the inhibition is 53.8% (active).
On to `O=C1[C@@H](c2ccccc2)[C@@H](c2ccccc2)N1c1cccnc1`, for which the inhibition is 61.4% (active).
Turning to `COc1ccc(/C=C(\C#N)C(=O)ONC2=NCCCCC2)cc1`, the inhibition is 59% (active).
As for `O=S(=O)(NC1CCCCC1)c1ccc(F)c2ccccc12`, the inhibition is 29.4%.
Take `O=C(Nc1ccccc1Cl)/C(Cl)=C(\Cl)S(=O)c1ccccc1` (configuration not stated): the inhibition was 89.6% (active).
Turning to `Cc1oc2c(c1C(=O)N1CCOCC1)C(=O)c1ccccc1C2=O`, the inhibition was 22.8%.
Consider `COc1cc(/C=N/NC(=O)c2ccccc2)ccc1OS(=O)(=O)c1ccccc1`, for which the inhibition was 17.2%.
In the case of `Cc1cc(C)n(CC(O)CN(c2ccccc2)S(=O)(=O)c2ccc3ccccc3c2)n1` (configuration not stated), the inhibition is 2.2%.
In the case of `COc1ccccc1-c1n[nH]c2c1[C@H](C)CC[C@H]2C(C)C`, the inhibition is 50.2% (active).
In the case of `Oc1ccccc1C1=NN(c2ccccc2)C(c2ccccc2)C1` (configuration not stated), the inhibition was 70.5% (active).
On to `O=C(Nc1nc(-c2ccco2)c(-c2ccco2)s1)c1ccco1`, for which the inhibition was 39.9% (active).
Consider `O=C(Oc1c(-c2ccco2)oc2ccccc2c1=O)c1cccnc1`, for which the inhibition was 48% (active).
Regarding `CN(C)CCCN(C(=O)c1ccc(S(=O)(=O)N2CCCc3ccccc32)cc1)c1nc2ccc(F)cc2s1`, the inhibition was 41.4% (active).
Consider `COc1ccc(N2C(=O)CC(Sc3n[nH]c(-c4ccc(C)cc4)n3)C2=O)cc1` (configuration not stated), for which the inhibition was 13.8%.
Take `O=C1c2ccccc2S(=O)(=O)N1CC(O)Cn1c2ccccc2c2ccccc21` (configuration not stated): the inhibition was 46.1% (active).
`CC1(C)CCSC(/C=C/c2ccccc2)=N1`: the inhibition is 56.7% (active).

As usually defined, the inhibition is the relative decrease from the control value, in per cent.

These data come from PubChem BioAssay AID463215 (Sanford-Burnham Center for Chemical Genomics, 2010).
